Compounds without any hit were thinned out: in the full panel of roughly 83,000, 20% have a hit.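 In brief: 96-well plates, 48 h treatment, single concentration, percent growth endpoint.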 Unmarked numbers belong to inactive results. The source made the active and inactive calls. How the source made its calls: active means growth percent below 10; inactive means the rest.
tested on: MDA-MB-468 breast; experiment: NCI-60 one-dose screen, 48 h (100 = growth as untreated, 0 = no growth, -100 = all killed); settings: 10 µM unless noted

Structure (SMILES)	growth
CC(C)C[C@@H]1N[C@@]2(C(=O)Nc3ccccc32)[C@@H](c2ccc(F)cc2)[C@@H]1C(=O)c1ccc(O)cc1	102%
Cn1cc(C(=O)c2nc(-c3c[nH]c4ccccc34)no2)c2ccccc21	-4.38% (active)
c1ccc(-c2oc(-c3ccccc3)c3ccccc23)cc1	109%
COc1ccc2c(c1)nc(N)c1c3cc(OC)c(OC)cc3cn21	2.7% (active)
CCOC(=O)CC(=O)c1c(C)cc(C)cc1C	98.6%
CCOC(=O)c1c(NC(=O)c2ccc(C(F)(F)F)cc2)sc2c(CN3CCN(C)CC3)c(O)ccc12	-80.6% (active)
Cc1cccc(Cl)c1NC(=O)c1ccc2nc(NC(=O)NCCN(C)C)sc2c1	30.6%
CC(=O)Oc1c(C)c(C)c2c(c1C)CCC(C)(CC(=O)OCCCCCCCCCCC[P+](c1ccccc1)(c1ccccc1)c1ccccc1)O2 (stereo unspecified)	-55.7% (active)
O=C(/C=C/c1cc2ccccc2[nH]c1=O)/C=C/c1cc2ccccc2[nH]c1=O	-31.7% (active)
COC(c1ccccc1)C(Br)C(=O)c1ccccc1 (stereo unspecified)	94.8%
Cc1ccc(N2CCN(C(C)C(N)=O)CC2)cc1 (stereo unspecified)	109%
COc1cc(OC)cc(-c2ccc(-c3ccc(C(=N)N)cn3)s2)c1	64.4%
N#CC1=C(N)Oc2c(sc3c(F)cccc23)C1c1ccc([N+](=O)[O-])cc1 (stereo unspecified)	-41.6% (active)
COc1ccc(N=Nc2ccc(O)c(=O)cc2)cc1	-31.9% (active)
Cc1ccc(-c2nc(SCC(=O)c3ccc(C#N)cc3)[nH]c(=O)c2C#N)cc1	120%
C=C1CC2(OC1=O)C(=O)N(CCCN1C(=O)C3(CC(=C)C(=O)O3)c3ccccc31)c1ccccc12 (stereo unspecified)	-34% (active)
CCN1CCN(c2nc(NCCNc3ccnc4cc(Cl)ccc34)c3ccccc3n2)CC1	-28.8% (active)
O=C(NC[C@H](O)CN1CCc2ccccc2C1)c1cc(NC2COC2)ncn1	115%
COc1cc(Nc2c3ccc(Cl)cc3nc3ccc(OC)cc23)c2ncccc2c1	36.3%
COc1ccc(-c2nc(SCC(C)C)nc(Nc3ccc(C(=O)O)cc3)c2C#N)cc1	91.3%
CCOC(=O)c1cnc2cc(Cl)c(F)cc2c1Nc1cccc(NS(C)(=O)=O)c1	87.6%
Nc1cccc(-c2nc3sccn3c2-c2ccnc(NCCCNS(=O)(=O)c3ccc(C(F)(F)F)cc3)n2)c1	0.59% (active)
Cc1cccc2c3c(sc12)C(c1ccc(F)cc1)C(C#N)=C(N)O3 (stereo unspecified)	24.3%
C(=N\Nc1ccc2ccccc2n1)/c1ccccn1	-27% (active)
CC(C)Sc1nc(Cl)c(C#N)c(-c2ccc(F)cc2)n1	98.9%
CN1CCCN(C(c2ccccc2)c2ccc(Cl)cc2)CC1 (stereo unspecified)	83.1%

From PubChem BioAssay (NCI)
